Assay results taken from PubChem BioAssay AID1159580 (chemical genetic matrix, 2015).
Values joined by “and” are separate entries in the source; they are usually repeats but may differ in a detail not shown here. Equal entries are not always repeated. Screen size: about 5,500 compounds; about 2,000 (36%) were called active. Roughly 18% stayed inconclusive and do not appear here. No stated cut-off is given here; in the data, active means normalized growth mostly below about 0.91 (no sharp cut-off); inconclusive means no clear call, values can overlap the other calls; inactive means mostly above about 0.92. This is one part of the list.

Assay: chemical genetic growth profiling, strain panel (AID 1159580);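 further: tested at 20 µM; growth read once vehicle control cultures reached saturation at 30 °C; 1 = growth at the plate median or of vehicle wells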
Details: growth OD

Measured: normalized growth

COC(=O)C1=CCCN(C)C1
inactive: S. cerevisiae deletion strains, locus YKL068W, stronger effect = lower value 0.996 | S. cerevisiae deletion strains, locus YKL085W, strain MDH1 (second series), stronger effect = lower value 0.997 | S. cerevisiae deletion strains, locus YKL085W, strain MDH1, stronger effect = lower value 0.997 | S. cerevisiae deletion strains, locus YKL160W, strain elf1, stronger effect = lower value 1.03 | S. cerevisiae deletion strains, locus YKL190W, strain CNB1, stronger effect = lower value 1 | S. cerevisiae deletion strains, locus YKR001C, strain vps1, stronger effect = lower value 1.01 | S. cerevisiae deletion strains, locus YKR026C, strain gcn3, stronger effect = lower value 1.01 | S. cerevisiae deletion strains, locus YKR091W, strain srl3, stronger effect = lower value 1.01 | S. cerevisiae deletion strains, locus YLL001W, strain dnm1, stronger effect = lower value 0.989 | S. cerevisiae deletion strains, locus YLL026W, stronger effect = lower value 1.02 | S. cerevisiae deletion strains, locus YLL041C, strain sdh2, stronger effect = lower value 0.991 | S. cerevisiae deletion strains, locus YLR027C, strain aat2, stronger effect = lower value 1 | S. cerevisiae deletion strains, locus YLR039C, strain RIC1, stronger effect = lower value 0.983 | S. cerevisiae deletion strains, locus YLR058C, strain SHM2, stronger effect = lower value 0.973 | S. cerevisiae deletion strains, locus YLR102C, strain apc9, stronger effect = lower value 1 | S. cerevisiae deletion strains, locus YLR113W, strain HOG1, stronger effect = lower value 0.994 | S. cerevisiae deletion strains, locus YLR221C, strain rsa3, stronger effect = lower value 0.992 | S. cerevisiae deletion strains, locus YLR258W, strain gsy2, stronger effect = lower value 1.01 | S. cerevisiae deletion strains, locus YLR262C, strain YPT6 (second series), stronger effect = lower value 0.986 | S. cerevisiae deletion strains, locus YLR262C, strain YPT6, stronger effect = lower value 0.953 | S. cerevisiae deletion strains, locus YLR268W, strain sec22, stronger effect = lower value 1 | S. cerevisiae deletion strains, locus YLR320W, strain mms22, stronger effect = lower value 0.961 | S. cerevisiae deletion strains, locus YLR330W, strain CHS5, stronger effect = lower value 0.991 | S. cerevisiae deletion strains, locus YLR342W, strain FKS1 (second series), stronger effect = lower value 1.01 | S. cerevisiae deletion strains, locus YLR342W, strain FKS1, stronger effect = lower value 0.995 | S. cerevisiae deletion strains, locus YLR357W, strain rsc2, stronger effect = lower value 1.01 | S. cerevisiae deletion strains, locus YLR370C, strain arc18, stronger effect = lower value 1 | S. cerevisiae deletion strains, locus YLR371W, strain rom2, stronger effect = lower value 0.999 | S. cerevisiae deletion strains, locus YLR384C, strain iki3, stronger effect = lower value 1.02 | S. cerevisiae deletion strains, locus YLR418C, strain cdc73, stronger effect = lower value 1.02 | S. cerevisiae deletion strains, locus YML016C, strain PPZ1, stronger effect = lower value 0.987 | S. cerevisiae deletion strains, locus YML032C, strain rad52, stronger effect = lower value 0.983 | S. cerevisiae deletion strains, locus YML120C, strain ndi1, stronger effect = lower value 1 | S. cerevisiae deletion strains, locus YML124C, strain tub3, stronger effect = lower value 0.994 | S. cerevisiae deletion strains, locus YMR058W, strain fet3, stronger effect = lower value 1.03 | S. cerevisiae deletion strains, locus YMR078C, strain ctf18, stronger effect = lower value 0.996 | S. cerevisiae deletion strains, locus YMR125W, strain sto1, stronger effect = lower value 1.02 | S. cerevisiae deletion strains, locus YMR129W, stronger effect = lower value 1 | S. cerevisiae deletion strains, locus YMR205C, strain PFK2, stronger effect = lower value 0.955 | S. cerevisiae deletion strains, locus YMR223W, strain ubp8, stronger effect = lower value 0.981 | S. cerevisiae deletion strains, locus YMR231W, strain pep5, stronger effect = lower value 1.01 | S. cerevisiae deletion strains, locus YMR263W, strain SAP30, stronger effect = lower value 0.984 | S. cerevisiae deletion strains, locus YMR307W, strain GAS1, stronger effect = lower value 1.01 and 0.99 | S. cerevisiae deletion strains, locus YNL067W, strain RPL9B, stronger effect = lower value 0.979 | S. cerevisiae deletion strains, locus YNL071W, strain lat1, stronger effect = lower value 1.01 | S. cerevisiae deletion strains, locus YNL128W, strain TEP1, stronger effect = lower value 0.986 | S. cerevisiae deletion strains, locus YNL153C, strain GIM3, stronger effect = lower value 0.983 | S. cerevisiae deletion strains, locus YNL175C, strain NOP13, stronger effect = lower value 1.04 | S. cerevisiae deletion strains, locus YNL183C, strain NPR1, stronger effect = lower value 0.953 | S. cerevisiae deletion strains, locus YNL197C, strain WHI3, stronger effect = lower value 1 | S. cerevisiae deletion strains, locus YNL209W, strain ssb2, stronger effect = lower value 1 | S. cerevisiae deletion strains, locus YNL224C, strain SQS1, stronger effect = lower value 1 | S. cerevisiae deletion strains, locus YNL233W, strain BNI4, stronger effect = lower value 0.99 | S. cerevisiae deletion strains, locus YNL248C, strain rpa49, stronger effect = lower value 1.02 | S. cerevisiae deletion strains, locus YNL250W, strain rad50, stronger effect = lower value 0.993 | S. cerevisiae deletion strains, locus YNL271C, strain bni1, stronger effect = lower value 0.995 | S. cerevisiae deletion strains, locus YNL298W, strain CLA4, stronger effect = lower value 1 | S. cerevisiae deletion strains, locus YNL307C, strain MCK1, stronger effect = lower value 0.996 | S. cerevisiae deletion strains, locus YNL322C, strain KRE1 (second series), stronger effect = lower value 1.03 | S. cerevisiae deletion strains, locus YNL322C, strain KRE1, stronger effect = lower value 0.985 | S. cerevisiae deletion strains, locus YNR049C, strain mso1, stronger effect = lower value 0.995 | S. cerevisiae deletion strains, locus YNR052C, strain pop2, stronger effect = lower value 0.995 | S. cerevisiae deletion strains, locus YOL006C, strain TOP1, stronger effect = lower value 0.981 | S. cerevisiae deletion strains, locus YOL012C, strain htz1 0.9 | S. cerevisiae deletion strains, locus YOL147C, strain pex11, stronger effect = lower value 0.992 | S. cerevisiae deletion strains, locus YOR001W, strain rrp6, stronger effect = lower value 0.971 | S. cerevisiae deletion strains, locus YOR061W, strain CKA2, stronger effect = lower value 0.968 | S. cerevisiae deletion strains, locus YOR069W, strain VPS5, stronger effect = lower value 0.997 | S. cerevisiae deletion strains, locus YOR070C, strain gyp1, stronger effect = lower value 1.01 | S. cerevisiae deletion strains, locus YOR080W, strain dia2, stronger effect = lower value 1 | S. cerevisiae deletion strains, locus YOR083W, strain WHI5 (second series), stronger effect = lower value 1.02 | S. cerevisiae deletion strains, locus YOR083W, strain WHI5, stronger effect = lower value 1.01 | S. cerevisiae deletion strains, locus YOR106W, strain vam3, stronger effect = lower value 1.04 | S. cerevisiae deletion strains, locus YOR136W, strain idh2, stronger effect = lower value 1 | S. cerevisiae deletion strains, locus YOR144C, strain elg1, stronger effect = lower value 0.997 | S. cerevisiae deletion strains, locus YOR184W, strain ser1, stronger effect = lower value 0.989 | S. cerevisiae deletion strains, locus YOR231W, strain MKK1, stronger effect = lower value 0.994 | S. cerevisiae deletion strains, locus YOR265W, strain rbl2, stronger effect = lower value 1 | S. cerevisiae deletion strains, locus YOR270C, strain vph1, stronger effect = lower value 1.01 | S. cerevisiae deletion strains, locus YOR290C, strain snf2, stronger effect = lower value 1.02 | S. cerevisiae deletion strains, locus YOR316C, strain cot1, stronger effect = lower value 0.993 | S. cerevisiae deletion strains, locus YPL051W, strain arl3, stronger effect = lower value 1.03 | S. cerevisiae deletion strains, locus YPL055C, strain LGE1, stronger effect = lower value 0.977 and 1.03 | S. cerevisiae deletion strains, locus YPL078C, strain atp4, stronger effect = lower value 1.03 | S. cerevisiae deletion strains, locus YPL106C, strain sse1, stronger effect = lower value 1.04 | S. cerevisiae deletion strains, locus YPL240C, strain hsp82, stronger effect = lower value 1 | S. cerevisiae deletion strains, locus YPL241C, strain CIN2, stronger effect = lower value 0.994 | S. cerevisiae deletion strains, locus YPL256C, strain CLN2, stronger effect = lower value 1 | S. cerevisiae deletion strains, locus YPR119W, strain clb2, stronger effect = lower value 0.991 | S. cerevisiae deletion strains, locus YPR141C, strain kar3, stronger effect = lower value 0.99 | S. cerevisiae deletion strains, locus YPR163C, strain tif3, stronger effect = lower value 0.999 | S. cerevisiae deletion strains, locus YPR167C, strain met16, stronger effect = lower value 1 | S. cerevisiae deletion strains, strain wtn01, stronger effect = lower value 0.994 | S. cerevisiae strains, strain wild type, stronger effect = lower value 0.993
